SNCA expr inhib: Primary qHTS assay for inhibitors of alpha-synuclein gene (SNCA) expression. HEK-293 SNCA-luciferase knock-in, luminescence, 24 h. Potency, µM (highest dose often 57.2 µM), inactives show top-dose activity change, negative = inhibition, most hits filed as inhibitors. hit rate 0.17% among 140,000;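 note: potency is the fitted concentration of half-maximal effect; plate controls were DMSO cells for no effect and cell-free wells for full effect; nearly all actives have a fitted effect of over 45% in size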
KDM5B inh: Primary screen for KDM5B Histone Demethylases FDH-coupled qHTS | AID 1347165, 2019 | Potency, µM (series often up to 57.7 µM), actives largely listed as inhibitors | hit rate 2.6% among 220,000 | KDM5B demethylase, FDH-coupled NADH fluorescence (FDH is formaldehyde dehydrogenase); note: potency is the fitted concentration of half-maximal effect; 0% is about no effect; nearly all actives have a fitted effect of over 70% in size
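Compound dilutions met 200 nM (final) KDM5BΔAP for 10 min at room temperature before substrate addition. The substrate mix held 12.5 µM H3K4me3 with cofactors 25 µM α-ketoglutarate and 50 µM Fe²⁺. NADH signal gain over 30 min defined activity.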
IP6K1 inhibitor: Primary qHTS assay for small molecule inhibitors of Inositol hexaphosphate kinase 1 (IP6K1); Inositol hexakisphosphate kinase 1 (Homo sapiens), Q92551; IP6K1 kinase, ADP-Glo luminescence, 2 h; hits give low values; activity change, % (series mostly up to about 58 µM); hit rate 0.81% among 140,000; in the data active = activity change below about -25%; note: % is set by controls: 0 for no effect and ±100 for the full control effect
Target sequence (Q92551 whole entry, looked up): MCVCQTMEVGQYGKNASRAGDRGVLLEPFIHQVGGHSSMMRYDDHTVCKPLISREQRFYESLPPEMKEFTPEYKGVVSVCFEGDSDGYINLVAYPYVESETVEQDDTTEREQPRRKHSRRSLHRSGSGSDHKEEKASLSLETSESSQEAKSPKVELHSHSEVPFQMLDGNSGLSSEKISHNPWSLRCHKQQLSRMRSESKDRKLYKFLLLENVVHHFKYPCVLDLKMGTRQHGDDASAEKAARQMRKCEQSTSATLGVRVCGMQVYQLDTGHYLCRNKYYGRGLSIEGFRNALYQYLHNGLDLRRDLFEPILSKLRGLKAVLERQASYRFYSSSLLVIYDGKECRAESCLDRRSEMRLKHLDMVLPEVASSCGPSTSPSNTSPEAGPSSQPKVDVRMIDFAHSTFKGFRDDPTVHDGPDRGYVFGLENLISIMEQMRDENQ
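ADP-Glo luminescence measures ADP made by human IP6K1 during a 2 h RT reaction with ATP/IP6 (mix at 1.3 mM/130 uM); top library doses 57.5 and 19.1 uM final.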
SNCA viab count: GF-AFC viability counterscreen for inhibitors of alpha-synuclein gene (SNCA) expression | hit rate 0.12% among 150,000 | HEK-293-SNCA-luc viability, GF-AFC fluorescence, 24 h | Potency, µM (doses to about 57.1 µM), for the others: top-dose activity change, negative = cytotoxicity, hits mostly cytotoxic | AID 1671193, 2021;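 note: potency is the fitted concentration of half-maximal effect; 0% = DMSO-treated cells and -100% = medium-only wells without cells; nearly all actives have a fitted effect of over 30% in size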
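Cytotoxicity counterscreen: after 24 h compound treatment of genome-edited SNCA-luciferase HEK-293 cells, live-cell protease substrate GF-AFC read by fluorescence after 30 min; activity scaled between DMSO (0%) and medium-only (-100%), curves Hill-fitted.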
IP6K1 conf: Confirmatory qHTS assay for small molecule inhibitors of Inositol hexaphosphate kinase 1 (IP6K1); AID 1645852, 2021; Potency, µM (top dose mostly 49 µM), for the others: at the highest dose activity change, negative = inhibition, actives largely listed as inhibitors; shares compounds with IP6K1 inhibitor; hit rate 13% among 1,200; recombinant IP6K1 kinase, ADP-Glo luminescence, 2 h; note: potency is the fitted concentration of half-maximal effect; % is set by controls: 0 for no effect and ±100 for the full control effect; nearly all actives have a fitted effect of over 65% in size
An asterisk follows results filed as active; i = inactive; ? = inconclusive; . = not tested or not shown; ! = not confirmed by another sample; [ ] = another dose, or the depositor's remark. Compounds with a hit are over-represented: about 2.9% of the library has one in this group of screens. Unless noted, calls come from the whole dose curve; as a rule, active = well fitted curve in the direction sought with a large enough effect; inconclusive = small, poorly fitted or top-dose-only effect, or another doubt; inactive = no such curve, though single readings can be large; an effect the other way counts as inactive or inconclusive.

SMILES	SNCA expr inhib	KDM5B inh	IP6K1 inhibitor	SNCA viab count	IP6K1 conf
CCOC(=O)N1CCN(Cc2nc3cc(NC(=O)c4ccccc4Cl)ccc3n2C(C)C)CC1	-29%	?	-25*	-8%	-12%
CCCC(=O)Nc1ccc2c(c1)nc(CN1CCN(C(=O)OCC)CC1)n2C(C)C	?	i	-28*	-2%	35%
CC(C)c1noc(CC2CCN(C(=O)Cc3ccc(F)cc3)CC2)n1	18%	i	-26*	-15%	-18%
Cc1ccc2cccc(NC(=O)c3ccc(C)c(C)c3)c2n1	.	i	.	.	.
COCCCNc1nc(NCc2cccc(Cl)c2)c2cnn(C)c2n1	-29%	i	-32*	-15%	?
Cc1cccc2sc(N(CCN(C)C)C(=O)c3ccc4c(c3)OCCO4)nc12	-9%	?	-35*	6%	13%
Cc1ccc(-n2ncc3c(N4CCC(Cc5ccccc5)CC4)ncnc32)cc1	-8%	i	10	-6%	.
Cc1cn2nc(C(=O)Nc3ccc(N(C)C)cc3)cc2c(N(C)Cc2ccccc2)n1	99%	?	-2	-28%	.
CCOCCCNC(=O)c1ccc2c(c1)NC(=O)C(CS(=O)(=O)Cc1ccc(F)cc1Cl)N2 (stereo not drawn)	4%	?	-43*	5%	9%
O=C(NCc1cccs1)c1ccc2nnc(Cc3ccco3)n2c1	24%[87.6 µM]	.	-32*!	-4%[87.6 µM]	?
COc1cccc(CNC(=O)c2ccc3nnc(Cc4ccco4)n3c2)c1	20%[87.6 µM]	.	-33*	12%[87.6 µM]	?
COc1ccccc1-c1cccc(C(=O)N2CCN(C(=O)c3cccc(Cl)c3)CC2)c1	-8%	.	10	5%[12.5 µM]	.
COC(=O)CCC1CCCC/C1=N/O (stereo not drawn)	.	i	.	.	.
O=C(NCc1nnc2c(-c3nc(C4CC4)no3)cccn12)c1c(F)cccc1Cl	31%	?	22	1%	.
COc1cccc(CNC(=O)Nc2cc(C(=O)NCc3cccc(F)c3)ccc2N2CCCC2)c1	7%	?	-26*	?	2%
CCc1nnc2ccc(NCc3ccc(F)cc3)nn12	14%	?	1	-23%	.
O=C1COc2ccc(-c3ccccc3)nc2CN1Cc1ccc(F)cc1	-30%[87.6 µM]	i	1	-1%[87.6 µM]	.
Cc1ccc(NC(=O)C(=O)NCCN2CCN(C(=O)c3ccc(Br)cc3)CC2)cc1	.	i	.	.	.
COc1ccc(C(CNC(=O)c2n[nH]c(=O)c3ccccc23)N(C)C)cc1 (stereo not drawn)	.	i	.	.	.
O=C(NCc1cccc(C(F)(F)F)c1)c1ccc2nnc(Cc3ccco3)n2c1	-6%	.	-30*	-6%	?
Cc1cc(C)cc(OC(=O)c2snnc2C)c1	-5%	?	-35*	3%	-12%
O=C(c1ccc(N2CCCC(CO)C2)nc1)N1CCC(N2CCOCC2)CC1 (stereo not drawn)	-1%	?	-35*	7%	13%
CCOc1ccc(NC(=O)CN2C(=O)NC3(CCC(C)CC3)C2=O)cc1 (stereo not drawn)	?	i	9	-26%	.
COc1ccc(NC(=O)c2ccc3c(c2)C2(CCCN(C)C2)CN3C)cc1 (stereo not drawn)	31%[87.6 µM]	i	2	8%[87.6 µM]	.
O=C(O)CCC(=O)NCCCN1CCOCC1	.	i	.	.	.
SMILES	SNCA expr inhib	KDM5B inh	IP6K1 inhibitor	SNCA viab count	IP6K1 conf
COc1ccc(-c2[nH]ncc2CNC(=O)C2NCCc3[nH]cnc32)cc1 (stereo not drawn)	-30%	?	16	-19%	.
COC[C@@H]1CN(c2cnccn2)C[C@H]1C(=O)NCc1ccccn1	-8%	?	9	-4%	.
CNC(=O)[C@@H]1CN(C(=O)c2cc3ccc(OC)cc3[nH]2)C[C@H]1c1n[nH]c(C)n1	0%	?	3	7%	.
CC(C)C[C@@H]1N[C@H](C(=O)N2CCCC2)Cc2c[nH]c3cccc1c23	-7%[87.6 µM]	?	-4	-19%[87.6 µM]	.
O=C(NC1(c2cccc(Cl)c2)CCC1)NC1(c2cccc(Cl)c2)CCC1	.	i	.	.	.
O=C(NCC1CC1)c1cccc(OC2CN(Cc3cccc(F)c3)C2)c1	27%	i	-1	-5%	.
COc1cccc(NC(=O)c2cnc3c(c2)N(C(=O)Cc2ccc(C(C)C)cc2)CCC3)c1	?	?	10	?	.
O=[N+]([O-])c1cccc2nc(/C=C/c3ccccc3OC(F)F)ccc12	.	i	.	.	.
O=C1c2cnc(-c3cccc(CO)c3)nc2OCCN1c1ccccc1	7.9µM*	i	-40*	-16%[87.6 µM]	?
CCc1nc2ccccc2n1CCCCOc1ccccc1C	?	?	-30*	0%	-22%
CC(Oc1ccccc1)C(=O)OCc1cc(=O)n2nc(C(C)C)sc2n1 (stereo not drawn)	20%	i	-30*	0%	-9%
CC(C)CNC(=O)c1cc2cn(C3CC3)cc2s1	-17%	?	2	5%	.
CN(CC(=O)Nc1ccccc1OCC(F)(F)F)S(=O)(=O)c1ccc2ccccc2c1	.	i	.	.	.
CC1(CNc2ccccc2)COc2ccc(C(=O)NC3CCOCC3)cc2N1 (stereo not drawn)	?	?	-1	-5%[87.6 µM]	.
COc1ccc(NC(=O)CC2C(=O)N(c3ccccc3)C(=O)N2CCc2sccc2C)cc1 (stereo not drawn)	71%	i	-33*	-12%	-12%
CCc1ccccc1NC(=O)CN1C(=O)CCSc2ccc(S(=O)(=O)N3CCCC3)cc21	-6%	i	-31*	-3%	-16%
N=c1c2c(-c3ccccc3)cn(Cc3ccccc3)c2ncn1CCCO	.	.	.	.	-1%
O=C(Nc1cc(Cl)ccc1Cl)c1cc(S(=O)(=O)N2CCCc3ccccc32)ccc1F	42%	i	-30*	13%	-8%
CS(=O)(=O)Nc1ccc(C2(C(=O)NC3CCCCCC3)CCCCC2)cc1	-7%	i	18	-12%	.
Cn1nccc1CN1CCC2(COc3ccccc3C(=O)N2)C1 (stereo not drawn)	-11%[87.6 µM]	?	11	2%[87.6 µM]	.
COc1ccc(-c2ccc(C(=O)N3CCCC3)c(Cl)c2)nn1	.	.	-69*	.	?
CCc1nc(C)sc1C(=O)N1CCCC(c2[nH]ncc2-c2ccccc2)C1 (stereo not drawn)	-9%	i	-30*	-15%	-19%
NC1CCc2nn(CC(=O)N3CCN(c4ncccn4)CC3)c(=O)n2CC1 (stereo not drawn)	-2%	?	-13	-2%	.
Cc1ccc2nc(C)c(C(=O)N(C)C(C)c3ccccc3)cc2c1 (stereo not drawn)	.	i	.	.	.
CCc1ocnc1C(=O)N1C[C@H]2OC(=O)N(CCCN3CCOCC3)[C@H]2C1	15%	i	-72*	7%	-11%
NC(=O)COc1ccc(C(=O)N[C@@H]2CN(C(=O)NC3CCCCC3)CCC[C@H]2O)cc1	?	i	4	3%[87.6 µM]	.

Assay outcomes: PubChem BioAssay, National Center for Advancing Translational Sciences (NCATS)
